Values joined by “and” are separate entries in the source; they are usually repeats but may differ in a detail not shown here. Identical values can stand only once. The campaign covered roughly 420,000 compounds. About 64,000 (15%) were called active. About 27% were inconclusive and are not listed. Calls follow the shape of the dose curve; as a rule, active = well fitted inhibition curve with a large enough effect; inconclusive = small, poorly fitted or top-dose-only effect; inactive = flat fitted curve, though single readings scatter. A selection follows. A call without a number means that no potency is given here. Some structures have more than one record in an assay (separate samples or runs), and their calls can disagree.
Potency is read from the fitted curve at half-maximal effect.

The nature of the test: qHTS for Inhibitors of human tyrosyl-DNA phosphodiesterase 1 (TDP1): qHTS in cells in absence of CPT. Also: nearly all actives have a fitted effect of over 55% in size. To be noted: DT40 Tdp1-/- hTDP1 cells, no CPT, ATP luminescence, 48 h; activity change, negative = growth inhibition: at 46.2 µM (top of the series). The essentials: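 Growth kinetics read by CellTiter-Glo luminescence after ≥48 hr at 37 °C. Cells: DT40 Tdp1-/- stably carrying human TDP1, 400 per well, compound exposure in the absence of CPT (DMSO vehicle).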
For orientation: In qHTS, concentration-response curves come from the screen itself.
On to `COc1ccccc1CN(C)c1nnnn1-c1ccccc1`, for which the Potency entry was “inactive”. Take `CCOC(=O)N1CCN(Cc2nc3cc(NC(C)=O)ccc3n2C)CC1`: the Potency entry was “inactive”. Turning to `CC1=C(/C=C/C(C)=C/C=C/C(C)=C/C=C/C=C(C)/C=C/C=C(C)/C=C/C2=C(C)CCCC2(C)C)C(C)(C)CCC1`, the Potency result was “inactive”. As for `O=C(COC(=O)Cc1ccc(Br)cc1)Nc1ccc(N2CCOCC2)cc1`, the Potency entry was “inactive”. As for `OCc1ccc(OCCCOc2cccc3cccnc23)cc1`, the entry is “inactive”; as for `COc1ccccc1P(=O)(c1ccccc1)c1ccccc1NC(C)=O` (stereo unspecified), “inactive”. As for `COc1ccc(S(=O)(=O)N(CC(=O)N/N=C/c2ccc(C(=O)O)cc2)Cc2ccccc2)cc1OC`, the entry is “inactive”. As to `CC(C)[C@@H](NC(=O)OC(C)(C)C)C(=O)NCC1CCC(C(=O)N[C@@H](Cc2ccccc2)C(=O)O)CC1` (stereo partly specified), the Potency result was “inactive”. In the case of `CC(C)CCNC(=O)CSc1nc2ccccc2nc1Cc1ccc(Cl)cc1`, the Potency entry was “inactive”. Turning to `CC(OC(=O)c1cccnc1Cl)C(=O)NC1CCCCC1` (stereo unspecified), the Potency result was “inactive”. `Cc1ccc(C(=O)OCC(=O)NC(=O)Cc2ccccc2)c(O)c1`: the Potency entry was “inactive”. For `Cc1cccc(N=C2NC(=O)CS2)c1C` the value was “inactive”; for `CCCn1c(=O)c2[nH]c(C3CCCC3)nc2n(CCC)c1=O`, “inactive”. For `O=C(COC(=O)c1cccc(Cl)c1)NC(=O)NCc1ccccc1` the value was “inactive”; for `O=C(CN1CCc2cc3c(cc2C1)OCCCO3)Nc1ccccc1`, 25.9 µM (active); for `COc1ccc(OC)c(NC(=O)c2cnn(-c3ccccc3Cl)c2NC(=O)c2ccco2)c1`, “inactive”. For `O=C(c1cccc(Br)c1)N1CCN(C2=NS(=O)(=O)c3ccccc32)CC1` the value was “inactive”. For `C/C(=N\NC(=S)NC(C)C)c1ccc(C(C)(C)C)cc1`, the Potency was 20.6 µM (active). `COc1cccc(NC(=O)N2C3CCCC2CC(NC(C)=O)C3)c1` (stereo unspecified): the Potency entry was “inactive”. For `COCc1c(C(=O)N/N=C(\C)c2ccncc2)nnn1-c1nonc1N` the value was “inactive”; for `CNC(=O)c1ccsc1NC(=O)c1ccc(S(=O)(=O)N2CCOCC2)cc1`, 23.1 µM (active); for `COCC(=O)Nc1nnc(COc2ccccc2)s1`, “inactive”. As for `C#CCOc1ccc(/C=C2/C(=O)NN(c3ccccc3)C2=O)cc1OC`, the entry is “inactive”; as for `C/C(CC(=O)N1CCN(C=O)CC1)=N\NC(=O)c1ccc(Br)cc1`, “inactive”. As for `COc1ccc(CNC(=O)CCN2C(=O)c3ccccc3C2=O)cc1`, the entry is “inactive”; as for `COc1ccc(CNC(=O)C2CC(c3ccc(C(F)(F)F)cc3)=NO2)cc1` (stereo unspecified), 11.6 µM (active); as for `CCCCc1nc2c(=O)[nH]c3ccccc3c2o1`, “inactive”. For the compound `CC(C)Oc1c(Br)cc(Br)cc1/C=N/NC(N)=S`, the Potency was 5.8 µM (active). As for `COCc1c(C(=O)N/N=C/C2CC=CCC2)nnn1-c1nonc1N` (stereo unspecified), the entry is “inactive”; as for `COC(=O)[C@]12CCCCC=C1N(Cc1ccco1)C(=O)[C@H](CC(=O)NCCCCc1ccccc1)C2`, 16.4 µM (active); as for `CC1CCCC(C)N1C(=O)COC(=O)COc1ccccc1C#N` (stereo unspecified), “inactive”.

For the compound `Cc1ccc2nc(-c3ccc(Br)cc3)cn2c1`, the Potency entry is “inactive”. In the case of `CCOC(=O)c1cc(NC(=O)c2cccnc2)ccn1`, the Potency result is “inactive”.

For the compound `COc1ccc(S(=O)(=O)NCCc2cc3ccc(C)c(C)c3[nH]c2=O)cc1`, the Potency was 8.2 µM (active) and 23.1 µM (active). For `CCOC(=O)c1sc(NC(=O)COc2ncnc3ccccc23)c(C(=O)OCC)c1C` the value was “inactive”.

For the compound `COc1ccc(/C=N/S(=O)(=O)c2ccccc2)cc1OC`, the Potency result is “inactive”.

On to `Cc1ccc(C)c(N2C(=O)CS/C2=N\NC(=O)c2ccccc2Cl)c1`, for which the Potency result was “inactive”. As for `CCn1c2ccccc2c2cc(CC(N)=O)ccc21`, the entry is “inactive”; as for `O=C(Cc1ccccc1)NCC1OCCc2ccccc21` (stereo unspecified), “inactive”; as for `N#Cc1nc(/C=C/c2ccc(F)cc2)oc1NCc1ccc(F)cc1`, “inactive”. `CCOc1ccccc1CN1CCN(C2CCC2)CC1CCO` (stereo unspecified): the Potency entry is “inactive”. For `O=C(Nc1nnc(SCc2ccc(Cl)cc2Cl)s1)C1COc2ccccc2O1` (stereo unspecified) the value was “inactive”. On to `CCOC(=O)N1CCN(C(=O)c2nn(-c3ccc(C)cc3)c(=O)c3c2c2ccccc2n3C)CC1`, for which the Potency was 18.4 µM (active). On to `CCC(=O)Nc1ccc2c(c1)nc(CCN1CCN(C)CC1)n2C`, for which the Potency entry was “inactive”. `CCOc1ccc(CN2CCCN(C)CC2)cc1`: the Potency entry is “inactive”. On to `Cc1ccc(CN2CCN(/N=C/c3ccco3)CC2)c(C)c1`, for which the Potency entry was “inactive”. As for `CCNCCCNCCCNCCCNCC`, the figure is 3.76 µM (active); as for `Cc1cccc(N2CCN(C(=O)c3cc4c(=O)oc5ccccc5c4s3)CC2C)c1` (stereo unspecified), “inactive”; as for `CC(=O)O[C@]1(C(C)=O)CC[C@H]2[C@@H]3CCC4=CC(=O)CC[C@]4(C)[C@@]3(F)[C@@H](O)C[C@@]21C`, “inactive”. For the compound `COc1ccc2[nH]c3ccc(OC)cc3c2c1`, the Potency result was “inactive”. `O=C(NNc1ccccc1Cl)C(O)(c1cccc(C(F)(F)F)c1)c1cccc(C(F)(F)F)c1`: the Potency was 16.4 µM (active). As for `CCCCC(=O)Nc1ccc(C(=O)NCCCn2ccnc2)cc1`, the entry is “inactive”; as for `COCC(=O)Nc1c(I)c(C(=O)NCC(O)CO)c(I)c(C(=O)N(C)CC(O)CO)c1I` (stereo unspecified), “inactive”; as for `Cc1ccccc1Nc1c([N+](=O)[O-])ccc2nonc12`, “inactive”.

On to `OC[C@@H]1CN(Cc2cccs2)C[C@H](n2cnc3c(Nc4ccccc4)ncnc32)O1`, for which the Potency entry was “inactive”.

Take `COc1cc(/C=C/c2ccc(/C=C/c3cc(OC)c(OC)c(OC)c3)cc2)cc(OC)c1OC`: the Potency entry was “inactive”. Consider `Cc1cccc(C(=O)Nc2ccc(Oc3cnccn3)cc2)c1`, for which the Potency entry was “inactive”. As for `CCOC(=O)c1c(C)nn(-c2ncccc2NC(=O)CCC(=O)O)c1C`, the Potency entry was “inactive”.

In the case of `N#Cc1ccc(C(=O)Nc2nc(-c3cccs3)c(C(=O)C(F)(F)F)s2)cc1`, the Potency was 1.3 µM (active). As for `CC(C)c1ccc(S(=O)(=O)NC2CCCC2)cc1`, the Potency result was “inactive”. As for `COc1ccc(S(=O)(=O)Nc2ccc(F)cc2)c(C)c1C`, the entry is “inactive”. For the compound `Clc1cccc[n+]1CCCC[n+]1ccccc1Cl`, the Potency result was “inactive”. Regarding `CCCCNC(=O)c1c[nH]c2ccc(S(=O)(=O)Nc3ccc(OCC)cc3)cc2c1=O`, the Potency result is “inactive”. `Cc1ccccc1OCc1ccc(-c2nc(C#N)c(N3CCCCC3)o2)o1`: the Potency is 23.1 µM (active). With `O=C(NNC(=O)c1ccc(Cl)cc1Cl)c1cccs1`, the Potency entry was “inactive”. As for `COc1ccc(C(=O)NCC(=O)N/N=C/c2ccc([N+](=O)[O-])o2)cc1OC`, the Potency was 5.17 µM (active).

As to `COc1cc(/C=N/n2c(C)n[nH]c2=S)ccc1OCc1ccccc1`, the Potency result was “inactive”. For `CCc1nnc(NC(=O)/C=C/c2ccc(C)o2)s1` the value was “inactive”.

Consider `O=C(CSc1nc(-c2cccc(F)c2)[nH]c1-c1ccccc1)Nc1ccc2c(c1)OCO2`, for which the Potency was 10.3 µM (active). On to `CCn1cc(C(=O)OCC(=O)Nc2cccc(C)c2)c(=O)c2ccc(C)nc21`, for which the Potency entry is “inactive”. For `Cc1nn(Cc2ccccc2)c(C)c1C(=O)NCCCN1CCCC1=O` the value was “inactive”; for `CCCCc1ccc(NC(=S)NCCCN2CCOCC2)cc1`, “inactive”. As for `CC(=O)N1CCN(S(=O)(=O)c2c(F)cc(F)c(Cl)c2F)CC1`, the entry is “inactive”; as for `CC/C(Cc1ccccc1)=N/NC(=O)CCn1nnc2ccccc21`, “inactive”; as for `CCc1nc2c(OCCC3CCCCC3)cccn2c1N(C)C(=O)c1ccco1`, 16.4 µM (active). As for `CCOC(=O)C(Cc1ccccc1)NC(=O)CCc1c(C)nc2c(c(C)nn2-c2ccc(C)c(C)c2)c1C` (stereo unspecified), the entry is “inactive”.

As to `COc1ccc(C)cc1N1C(=O)[C@@H]2C[C@H]1CN2Cc1cccc(OC)c1O`, the Potency entry is “inactive”. Turning to `CCCCCCCCC(=O)NCCOc1ccccc1`, the Potency result is “inactive”.

With `C[C@H](NC(=O)OC(C)(C)C)c1nnc(SCC(=O)Nc2ccc(Br)cc2)o1`, the Potency entry was “inactive”. Take `CCOc1ccc2[nH]c(C(=O)N/N=C/c3cccc(OC)c3OC)cc2c1`: the Potency was 16.4 µM (active).

Consider `COc1c(F)c(F)c(-c2csc(N)n2)c(F)c1F`, for which the Potency result is “inactive”. As for `CC(=O)N1CCN(CC(c2ccccc2)c2ccccc2)CC1`, the entry is “inactive”. For `O=C1C(=O)N(CCN2CCOCC2)C(c2ccccn2)/C1=C(/O)c1ccc(Cl)cc1` (stereo unspecified), the Potency entry was “inactive”.

Consider `CN(C)c1ccc(-n2cccc2/C=N/n2cnnc2)cc1`, for which the Potency result was “inactive”. For `COC(=O)[C@@H]1CCCN1C(=O)c1cc(COc2cccc3cccnc23)on1`, the Potency entry was “inactive”.

For the compound `Cc1ccc(C)c(N2CCN(C(=O)CCc3c(C)nc4c(c3C)c(=O)n(C)c(=O)n4C)CC2)c1`, the Potency entry is “inactive”.

`O=C(COc1ccc(Cl)cc1)NCc1nnc(SCC(=O)NCC2CCCO2)o1` (stereo unspecified): the Potency result was “inactive”. As for `Cc1ccc(-n2nc(C)c(C(=O)O)c2-n2cccc2)cc1`, the entry is “inactive”; as for `N=c1c2c3c(sc2ncn1N)CCCC3`, “inactive”. For `C/C=C/C=C/C(=O)O` the value was “inactive”; for `COc1ccc(CCNS(=O)(=O)c2ccc(Cl)s2)cc1OC`, “inactive”; for `O=C(CCN1C(=O)[C@@H]2Cc3ccccc3CN2C1=O)NCc1ccccc1`, “inactive”. For `COc1cc(F)ccc1-c1cc(C(=O)NCC2CCCCC2)[nH]n1` the value was “inactive”. As for `Cc1[nH]c2ccccc2c1SCC(=O)Nc1nccs1`, the Potency entry is “inactive”.

With `Cc1ccc(-c2noc(CSc3nnc(-c4ccncc4)n3-c3ccc(F)cc3)n2)cc1`, the Potency is 18.4 µM (active). Take `CC(=O)O[C@]1(C(C)=O)CC[C@H]2[C@@H]3C=C(C)C4=CC(=O)CC[C@]4(C)[C@H]3CC[C@@]21C`: the Potency entry was “inactive and 23.1 µM (active)”. For `CC12CCC(C(=O)N(CCC#N)CCC#N)(CC1=O)C2(C)C` (stereo unspecified) the value was “inactive”. For `COCCNC(=S)N1CCC(NC(=O)C23CC4CC(CC(C4)C2)C3)CC1` the value was “inactive”; for `COc1ccc(NC(=O)N(C)C[C@@H]2OCc3cn(nn3)CCCC(=O)N([C@H](C)CO)C[C@H]2C)c(OC)c1`, “inactive”. As to `COc1ccc(-c2noc(COc3ccc(Cl)c(C)c3)n2)cc1`, the Potency entry is “inactive”. As for `O=C(OCC(=O)N1CCOCC1)c1ccc2ccccc2c1`, the Potency entry was “inactive”. As for `CCOc1ccccc1N(C)C(=O)c1cc2c(s1)-c1ccccc1OC2`, the figure is 16.4 µM (active).

In the case of `Cc1cc(=O)oc2c3c(cc(OCC(=O)N[C@H](C(=O)O)c4ccccc4)c12)OC(C)(C)CC3`, the Potency entry is “inactive”. Take `COc1cc(NC(=O)CCn2nc(C)cc2C)cc(OC)c1OC`: the Potency result was “inactive”. As for `COc1ccc(-c2nc3scc(CCNS(=O)(=O)c4cc(F)ccc4OC)n3n2)cc1OC`, the figure is 20.6 µM (active); as for `Cc1ccc(S(=O)(=O)N(C)C)cc1NC(=O)c1ccc(-n2cncn2)c([N+](=O)[O-])c1`, “inactive”.

The record behind these values is PubChem BioAssay AID686978 (National Center for Advancing Translational Sciences (NCATS), 2013).
